Among all 65,000 compounds or so, about 2,100 (3.2%) showed an effect of 50% or more. The median lay at about -52%. For the sample, strong results were picked, then their nearest neighbours and some compounds at random.

In this experiment the test system is Plasmodium falciparum. Description: Screen against P. falciparum Asexual Blood Stage (ABS), at 5uM. The experiment is classed as functional, Dd2. To be noted: tested at 5 uM.
Take `NC(=O)CC1CCN(C(=O)c2cccn2Cc2cccs2)CC1`: the INHIBITION is -68.7%.
Under `c1ccc(-c2nc(CN3CCCCC3Cn3cncn3)co2)cc1` (configuration not stated) stands -87.1%; under `Cn1ccnc1CN1CCC2(CC(=O)N(c3ccsc3)C2)C1` (configuration not stated), -95.1%; under `COCCN1CC[C@H](OC)[C@@H]1Cc1ccccc1`, 62.8%.
With `COCCOCC(=O)N1C[C@@H]2CC[C@H](Oc3ccccc3)[C@@H]2C1` the figure was -114%; with `CO[C@H]1CCN(Cc2ccoc2)C[C@@H]1Cc1ccccc1`, 67.3%; with `COc1c(CNC2CCc3ccccc32)c(C)nn1C` (configuration not stated), 33.9%.
With `CCC[C@@H]1CN(S(=O)(=O)c2ccc(C)c(F)c2)C[C@H]1N(C)C` the figure was 39.9%; with `Fc1cccc(OC2CCN(Cc3ncc[nH]3)CC2)c1`, 36.9%; with `COc1ccc(F)cc1S(=O)(=O)NCC(c1cccn1C)N(C)C` (configuration not stated), -7.7%.
Consider `COc1cc(NCc2ncc[nH]2)ccc1Br`, for which the INHIBITION is -173%.
With `CC(C)Cc1noc(CN2CCN(CCO)CC2)n1` the figure was 0.0946%.
With `CCCn1ncc(-c2ccnc(NC3CC(C)(C)NC(C)(C)C3)n2)c1C` the figure was 67.2%; with `Cc1cc(Cc2ccccc2F)cc(C2CCCNC2)n1` (configuration not stated), 64.8%; with `COc1cccc(CN2CCCCCC2c2sccc2C)c1O` (configuration not stated), -7.83%.
In the case of `COc1ccc(-c2cc(N)ccn2)c(OC)c1OC`, the INHIBITION is listed as -9.16%.
Under `FC(F)(F)C1CCCn2c(CNCc3ccco3)nnc21` (configuration not stated) stands -67%.
Under `CC(C)N1CCC(CNCc2c[nH]nc2C(C)(C)C)C1` (configuration not stated) stands -90.2%; under `CC(c1ccncn1)N(C)Cc1cc2cc3c(cc2[nH]c1=O)OCO3` (configuration not stated), -84.5%.
Under `Cc1ccc(CNCC2CCN(CC(O)c3ccccc3)CC2)o1` (configuration not stated) stands 62.5%; under `O=C1NC(c2ccccc2)=N[C@@]12CC[C@@H]1CN(Cc3ccccc3)C[C@@H]12`, 42.6%; under `COc1ccc(F)c(CN2CCCC(O)(CNCc3ccon3)C2=O)c1` (configuration not stated), -19%.
In the case of `O=C(C1CCCN(Cc2ccccc2)C1)N1CCc2sccc2C1` (configuration not stated), the INHIBITION is recorded as 12.7%.
With `COCCC(=O)N1CC2(CCN(Cc3ccccc3Cl)CC2)C1`, the INHIBITION is 0.294%.
Under `OC[C@H]1CN(C2Cc3ccccc3C2)C[C@H]1CN1CCC(O)CC1` stands 15.1%; under `N#Cc1ccc(C2CC(=O)Nc3c2cnn3C2CCCC2)cc1` (configuration not stated), 53.3%.
`CC(C)Nc1ncnc2c1CCN(C(=O)CCc1ccccc1)CC2`: the INHIBITION was found to be -74.7%.
With `CC(=O)N[C@@H]1CN(C2CCN(c3ccccc3F)CC2)C[C@H]1C(C)C` the figure was -24.8%; with `CN(C)C(C(=O)NCc1cc(C(C)(C)C)n[nH]1)c1ccc(F)cc1` (configuration not stated), -1.64%.
Consider `CCn1c(CN(C)Cc2cnc(C)s2)nc2cc(F)ccc21`, for which the INHIBITION is listed as -16.6%.
Consider `CN(C)CCO[C@@H]1CC[C@H]2[C@H]1OCCN2C(=O)c1ccnnc1`, for which the INHIBITION is -24.7%.
Under `Cc1nc2c(c(NC3CC3)n1)CCN(C(=O)CCO)CC2` stands -79.7%; under `C[C@]1(O)CN(CC(=O)N2CCCC2)CC[C@@H]1Oc1cccc(F)c1`, 25%.
With `CSCC(CCO)NC(=O)Nc1cc(F)ccc1C` (configuration not stated) the figure was -130%; with `O=C(C(CNCc1cccnc1)c1ccccc1)N1CCOCC1` (configuration not stated), -52.2%.
With `CCc1nc(C2CCCN2CC(=O)NCCOc2ccccc2)no1` (configuration not stated) the figure was 58.6%.
Regarding `COC1CCN(CCNc2ncc(Br)cc2C)CC1`, the INHIBITION is 60.6%.
With `O=C(O)c1cccc2c(Br)cccc12` the figure was -180%; with `Cc1nnc(-c2cccc(N3CCC(NC(C)CC(C)C)CC3)c2)s1` (configuration not stated), -15.1%; with `CN(C(=O)NCc1ccncc1)C1CCN(c2ccccc2)C1=O` (configuration not stated), -128%.
For `CCc1nc2ccccc2c(=O)n1CC1(O)CCN(S(C)(=O)=O)CC1`, the INHIBITION was -59.6%.
Under `Cc1cnn(CCC(=O)N2CCC3(CCC(=O)N(CC4CC4)C3)CC2)c1` stands -49%; under `CC(NCc1cccc(Cl)c1)c1ccc(OCC(=O)NC2CC2)cc1` (configuration not stated), 51.7%; under `Cc1ccc(CN2CC[C@@H]3[C@@H](CO[C@H]3CN3CCN(C)CC3)C2)cc1`, -1.6%.
With `Cc1ccc(C(CNCC2CC2)N2CCOCC2)s1` (configuration not stated) the figure was 26.8%; with `CCC(NCc1ccccn1)c1ccccc1OCC(=O)NC` (configuration not stated), -27.1%; with `O=C(CCN1CCCC1c1cccs1)N1CCc2sccc2C1` (configuration not stated), 50.8%.
For `CC1CN(Cc2nc(Cc3ccccc3F)no2)CCN1C` (configuration not stated), the INHIBITION was -114%.
With `Cc1ccccc1CN1CCC(NCC2CNc3ccnn3C2)CC1` (configuration not stated) the figure was 67.1%; with `Cc1noc(-c2ccnc(Oc3ccc(CN4CCCC4)cc3F)c2)n1`, -38.8%; with `CCN(CC)CCNC(=O)c1cc(C(C)C)nc(N2CCCC2)n1`, -32.6%.
For the compound `Cc1ccc(CN2CCN(c3nc4c(s3)c(C)nn4C)C(C)C2=O)cc1` (configuration not stated), the INHIBITION came to 69.8%.
With `CCc1c(C)nc2cc(C3CCN(CCc4ccccc4)C3)nn2c1O` (configuration not stated) the figure was -23%.
Under `Cc1ccc(CN2CCC3(C2)C(=O)N(CC2CC2)c2ccccc23)s1` (configuration not stated) stands -74.8%; under `COc1cccc(CN2CCC3(CC2)CCN(c2ncccn2)C3)c1`, 0.0663%.
Take `Nc1cc2c(nn1)CCN(C(=O)CCCC1CCCCC1)C2`: the INHIBITION is reported as -83.9%.
Under `O=C(c1ccccc1)N1CCCn2c(CN3CCCCC3)nnc2C1` stands -94.3%; under `Fc1cccc(N2CCCC3(CN(Cc4ccco4)CCO3)C2)c1` (configuration not stated), 43.7%.
Under `COCCn1c2c(ccc1=O)CC(NCc1cnn(C)c1)CC2` (configuration not stated) stands -23.6%; under `CCN1CCOC(CNCc2ccccc2OCc2ccncc2)C1` (configuration not stated), 55.3%; under `CO[C@H]1CCN(S(=O)(=O)c2cn(C)cn2)[C@H]1Cc1cccnc1`, -8.09%.
Under `COc1ccc(Cl)cc1NCc1cc(C)on1` stands -142%; under `CN(C)CCNC(=O)c1ccc2ccc(N(C)CC3CC3)n2c1`, 19.9%.
Consider `O=C(NCC1CCCCC1)NC1CCCc2c1cnn2CCO` (configuration not stated), for which the INHIBITION is reported as -133%.
`Cc1cccc(CN2CCc3nnc(CN(C)C)n3CC2)n1`: the INHIBITION was -108%.
Regarding `CC(C)NC(=O)N1CCc2onc(C(=O)NCCN(C)C)c2C1`, the INHIBITION was -13.1%.
With `N#CCCN(CCN1CCOCC1)Cc1ccc(F)c(Br)c1` the figure was 52.6%.

The values above are taken from ChEMBL document CHEMBL4513216, “Probing the Open Global Health Chemical Diversity Library for Multistage-Active Starting Points for Next-Generation Antimalarials” (ACS Infect Dis, 2020).
